KDM5B inh: Primary screen for KDM5B Histone Demethylases FDH-coupled qHTS. Potency, µM (top dose mostly 57.7 µM), actives largely listed as inhibitors. hit rate 2.6% among 220,000. Lysine-specific demethylase 5B (Homo sapiens), Q9UGL1. KDM5B demethylase, FDH-coupled NADH fluorescence (FDH is formaldehyde dehydrogenase); active = well fitted inhibition curve with a large enough effect; note: 0% is about no effect; nearly all actives have a fitted effect of over 70% in size
Target sequence (Q9UGL1 whole entry, looked up): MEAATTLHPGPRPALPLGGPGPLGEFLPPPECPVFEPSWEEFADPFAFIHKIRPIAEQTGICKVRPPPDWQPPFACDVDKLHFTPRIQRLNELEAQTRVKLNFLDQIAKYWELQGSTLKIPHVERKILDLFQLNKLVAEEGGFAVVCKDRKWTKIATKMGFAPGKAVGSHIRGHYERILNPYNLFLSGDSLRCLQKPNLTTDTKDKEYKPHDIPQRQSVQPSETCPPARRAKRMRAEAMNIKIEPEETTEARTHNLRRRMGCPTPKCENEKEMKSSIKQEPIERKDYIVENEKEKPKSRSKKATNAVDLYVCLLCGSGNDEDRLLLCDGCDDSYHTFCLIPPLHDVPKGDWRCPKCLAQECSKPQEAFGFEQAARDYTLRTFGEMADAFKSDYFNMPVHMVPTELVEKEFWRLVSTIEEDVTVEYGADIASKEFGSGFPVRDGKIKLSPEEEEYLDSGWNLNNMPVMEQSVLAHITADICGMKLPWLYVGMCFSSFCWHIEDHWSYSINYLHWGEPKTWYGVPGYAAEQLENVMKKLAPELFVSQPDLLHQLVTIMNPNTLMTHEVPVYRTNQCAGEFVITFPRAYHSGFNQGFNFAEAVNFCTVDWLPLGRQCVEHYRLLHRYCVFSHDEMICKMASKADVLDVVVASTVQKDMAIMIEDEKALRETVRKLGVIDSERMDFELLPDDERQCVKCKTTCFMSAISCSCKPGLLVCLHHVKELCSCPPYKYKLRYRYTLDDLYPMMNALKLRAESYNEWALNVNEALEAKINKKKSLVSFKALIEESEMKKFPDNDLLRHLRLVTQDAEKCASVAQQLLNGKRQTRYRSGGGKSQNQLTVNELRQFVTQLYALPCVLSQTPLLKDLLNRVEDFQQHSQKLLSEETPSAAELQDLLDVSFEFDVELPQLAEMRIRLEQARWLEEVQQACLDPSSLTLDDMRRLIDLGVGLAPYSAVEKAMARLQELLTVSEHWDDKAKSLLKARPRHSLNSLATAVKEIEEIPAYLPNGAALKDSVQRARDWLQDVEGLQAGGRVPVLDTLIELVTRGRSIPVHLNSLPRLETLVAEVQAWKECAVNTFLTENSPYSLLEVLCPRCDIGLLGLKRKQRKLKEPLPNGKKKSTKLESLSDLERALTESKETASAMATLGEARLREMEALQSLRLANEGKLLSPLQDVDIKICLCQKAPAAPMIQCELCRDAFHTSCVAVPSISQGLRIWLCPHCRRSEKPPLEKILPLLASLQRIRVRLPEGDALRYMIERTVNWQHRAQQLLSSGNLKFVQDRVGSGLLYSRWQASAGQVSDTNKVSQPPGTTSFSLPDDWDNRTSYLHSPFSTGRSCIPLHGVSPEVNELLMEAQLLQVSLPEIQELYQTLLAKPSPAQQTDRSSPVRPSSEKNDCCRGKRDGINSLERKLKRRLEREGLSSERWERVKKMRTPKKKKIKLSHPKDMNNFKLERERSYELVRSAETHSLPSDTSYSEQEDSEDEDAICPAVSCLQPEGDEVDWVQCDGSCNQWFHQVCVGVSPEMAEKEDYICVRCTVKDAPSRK
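KDM5BΔAP (200 nM final) in 50 mM HEPES pH 7.5, 0.01% Tween-20 was preincubated 10 min at RT with compound over a concentration range. Substrate mix (H3K4me3 12.5 µM, α-KG 25 µM, Fe²⁺, ascorbate, NAD⁺, FDH) was added, and NADH fluorescence change over 30 min gave dose-response curves.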
Numbers without * were called inactive; i = inactive. Many of the other results were omitted from the sample, so hits are more common in it than they were. Potency is the fitted concentration of half-maximal effect.

SMILES	KDM5B inh
O=c1cc(-c2ccncc2)oc2c(-c3cccc4[nH]ccc34)nccc12	i
CCc1ccc2oc(C(=O)N(Cc3ccc(C(C)C)cc3)C3CCS(=O)(=O)C3)cc(=O)c2c1 (centres undefined)	i
Cc1ccc(C)c(NC(=O)CCC2CCCC2)c1	i
Cc1noc(C)c1-c1cc2c(cc(C)n2C)c(-c2ccccc2)n1	i
CCN(C(=O)COc1ncnc2ccc(Br)cc12)c1ccccc1	i
COc1ccc(-c2nc3cnccn3c2NCCC(=O)N2CCCC(C)C2)cc1 (centres undefined)	28µM*
COc1ccc(NC(=O)N2CCN(Cc3ccc(C)cc3)CC2)cc1	i
O=C(c1ccc(Cn2nnc3ccccc32)cc1)N1CCN(S(=O)(=O)c2ccc(F)cc2)CC1	i
Cc1ccc2c(C(=O)O)csc2c1	i
CCCCNC(=O)c1ccc2c(=O)n(Cc3ccc(OC)cc3)c(=O)[nH]c2c1	i
O=C(Cc1ccc(Br)cc1)NC1=NCCS1	i
COc1cccc(C(C)N(C)C(=O)c2cc(Cn3ccnc3C(C)C)[nH]n2)c1 (centres undefined)	i
NC(=O)c1cc(S(=O)(=O)NCC2CCN(Cc3ccc(Cl)cc3)CC2)cs1	i
CC1(COc2ccc3[nH]ccc3c2)COc2ccc(C(=O)N3CC(O)C3)cc2N1 (centres undefined)	35µM*
Cn1nccc1CN1CCC2(CC1)NC(=O)c1ccccc1O2	i
COc1ccc(CCNC(=O)c2c(C)noc2-c2ccc3c(c2)OCO3)cc1OC	28µM*
Cc1ccc(C#N)c(N2CCC(c3nnc(Cn4cncn4)n3C)CC2)n1	28µM*
Cc1nn(-c2ccc(N3CCCC3)nn2)c(C)c1CCC(=O)NCCc1ccco1	i
CNC(=O)c1cn2c(n1)CN(C(=O)c1ccccc1)CC2	i
COc1ccc(CCNC(=O)c2c(C)noc2-c2cccc(F)c2)cc1	i
Cc1cccc(C)c1NC(=O)CN(C)S(=O)(=O)c1c(C)noc1C	i
CNC(=O)[C@@H]1CN(C(=O)c2ccc(F)cn2)C[C@H]1COC	i
COc1cccc(-c2cc3c(=O)n(CCNC(=O)c4cc(F)ccc4F)ccn3n2)c1	i
COc1cccc(NC(=O)c2ccc3c(c2)NC(C)(COc2ccc4[nH]ccc4c2)CO3)c1 (centres undefined)	32µM*
CC(Oc1ccccc1)C(=O)N1CCCN(c2cc(-c3ccc(Cl)cc3)[nH]n2)CC1 (centres undefined)	i
SMILES	KDM5B inh
C[C@H](C(=O)N1CCSCC1)C1CC[C@@]2(C)Cc3sc(Nc4c(Cl)cccc4Cl)nc3[C@@H](C)[C@@H]2[C@H]1O (some centres undefined)	i
O=C(NC(NC(=O)c1ccccc1)c1ccc(Cl)cc1)c1ccccc1	i
O=C(c1ccc(F)cc1)N1CC2CC(C1)[C@H]1CCCC(=O)N1C2 (some centres undefined)	i
CC(Oc1ccc(C(C)C)cc1)C(=O)Nc1ccc(-n2cnnn2)cc1 (centres undefined)	i
Cn1c(COc2ccc(C(C)(C)C)cc2)nnc1SCc1csc(-c2ccc(F)cc2)n1	i
CN1CCOc2c(C(=O)NCc3cnn(C)c3)cc(-c3ccc(CO)cc3)cc21	20µM*
O[C@H]1CC[C@@H](Cc2cc(COc3ccccc3)on2)O[C@@H]1CNC1CCOCC1	i
COc1cccc(N2CCN(c3nc(C(=O)NCc4cccnc4)cs3)CC2)c1	i
O=C(Cn1ccn2nc(-c3ccc(F)cc3)c(CO)c2c1=O)Nc1cccc(Br)c1	i
COc1ccc(OC)c(NC(=O)c2cc3c(N4CCSCC4)nc(C)cn3n2)c1	i
Cc1ccc(C(=O)NC2CCCc3ccccc32)s1 (centres undefined)	i
COc1ccc(OCC2(C)COc3ccc(C(=O)N(C)CCN(C)C)cc3N2)cc1 (centres undefined)	i
O=C(COc1ccc(C(=O)c2ccc(F)cc2)cc1)NC(=O)NCc1ccccc1	i
CCn1cc(S(=O)(=O)NCC2CNCCOC2)cn1 (centres undefined)	i
Cc1ccc(-c2cc3c(=O)n(CCNC(=O)c4cccc5[nH]ccc45)ccn3n2)cc1C	28µM*
Cc1ccc(NC(=O)N2Cc3[nH]cnc3C[C@H]2c2nc(-c3ccncc3)no2)cc1	i
CN(C)C(=O)c1ccc(OC2CCN(C(=O)c3ccoc3)CC2)nc1	i
Cc1oc(-c2ccc(OC(C)C)cc2)nc1Cn1nnc(C(=O)NCc2ccc(Cl)cc2)c1N	i
O=C(c1noc(-c2ccc(F)cc2)n1)N1CCN(c2ccccc2F)CC1	32µM*
O=C(Nc1ccc(Cl)c(C(=O)NC2CCCCC2)c1)c1ccncc1	i
CNC(=O)N1C[C@@H](CN(C)C)[C@H](NC(=O)c2cccn2C)C1	i
COc1ccc(NC(=O)Cn2c(N3CCC(C)CC3)nc(C)cc2=O)cc1	i
CN(C)c1ncc2c(n1)C(C)(C(=O)NCc1ccc3c(c1)OCO3)CCC2 (centres undefined)	32µM*
Cn1c(C(=O)NCC2CC2)nc2nc(-c3ccccc3)c(Cl)cc21	40µM*
C=CCN(CC(F)(F)F)C(=O)CCc1c[nH]c2ccccc12	i
SMILES	KDM5B inh
COc1ccc(-c2noc(-c3cccn3CC(=O)Nc3cc(C)ccc3OC)n2)cc1F	i
O=C(NCCCCNC(=O)C1CC1)C1CC1	i
O=S(=O)(Nc1ccccc1-c1n[nH]c(C2CC2)n1)c1cc(Cl)ccc1Cl	i
CS(=O)(=O)Nc1ccc(C2(C(=O)NC3CCCCCC3)CCCCC2)cc1	i
Cc1cccc(OCC2(CNC(=O)c3cccc(F)c3)C[C@@H](O)[C@@H](O)C2)n1 (some centres undefined)	i
COc1ccc2[nH]c(C(=O)N3CCN4CCS(=O)(=O)N(C5CC5)C(=O)C4C3)cc2c1 (centres undefined)	25µM*
COC(=O)CCOc1ccc(S(=O)(=O)Nc2ccc(F)c(F)c2)cc1	i
COc1cccc(CN2CCCOCCNC(=O)CC2)c1OC	i
O=C(CN1CCN(S(=O)(=O)Cc2ccccc2)CC1)Nc1ccc(F)c(F)c1	i
CC(C)n1nc(C(=O)Nc2cccc(S(=O)(=O)N3CCCCCC3)c2)c2ccccc2c1=O	i
O=S(=O)(NCCCO)c1ccc(Cl)cc1	i
CN1CCN(c2cc(=O)c3ccnc(-c4cccc(CO)c4)c3o2)CC1	28µM*
Cc1cccc(NC(=O)COC(=O)c2cc(C)nc3ccccc23)c1	i
O=C(CSc1ccc2ccccc2c1)c1ccc[nH]1	i
O=[S+]1([O-])NC2(CCN(CC3CCOCC3)CC2)COc2ccccc21	79µM*
CN(C)C(=O)COC(=O)c1ccc2ccccc2n1	i
N#Cc1ccc(CN2CC3(C2)NC(=O)c2ccccc2O3)cc1	i
c1cncc(Nc2cc3c(cn2)CN(Cc2c[nH]c4ccccc24)CCN3)c1	i
O=C(c1cccs1)N1CCCCCCC1	i
COc1cccc([S+](=O)([O-])N2CCC3(C2)N=C(c2cccnc2)C(=O)N3)c1 (centres undefined)	28µM*
O=C(Nc1ccc(C(=O)N2CCCC2)cc1)c1cccc(C(F)(F)F)c1	i
O=C(NCCOc1ccccc1)c1cc(COc2ccccc2)[nH]n1	i
Cc1ccc(-n2cnnc2SCC(=O)Nc2nc3c(C)cccc3s2)cc1	i
CCc1ccccc1NC(=O)c1cc2c(Cl)nc3ccccc3c2s1	i
COc1ccc2nc(/C(C#N)=C\c3ccc(C)o3)[nH]c2c1	i
CN(CC(=O)NC(=O)NCC(F)(F)F)c1ccccc1	i

Source: PubChem BioAssay (National Center for Advancing Translational Sciences (NCATS))
